Among all 290,000 compounds or so, about 1,800 (0.62%) were called active. The sample holds actives, similar compounds and a random draw of the others, so the mix is not that of the screen. Rule as the data show it: active = inhibition above about 50%; inactive = the rest.
experiment: NOD2 signaling inhibitors, cell-based, luminescence, uHTS, HEK293 (AID 1566); settings: HEK293 NOD2/NF-kB luciferase reporter, at 4 µM, hits give high values

For `O=C(O)c1ccccc1C(=O)c1ccc(-c2ccccc2)cc1`, which inhibition is on record?
Its inhibition is 64.3% (active).

With `COc1ccc(NC(=O)CO/N=C(\C)c2cccs2)cc1` as the molecule, how does the inhibition read?
The inhibition was -10.2% (inactive).

Which inhibition does the source give for `COc1cccc(C2CNC3(CCCC(C)C3)c3[nH]c4ccccc4c32)c1OC` (stereo unspecified) here?
The inhibition was -9% (inactive).

For `CC(C)c1ccc(NC(=O)c2ccccc2NC(=O)C2CC=CCC2C(=O)O)cc1` (stereo unspecified), which inhibition is on record?
The inhibition was -9.6% (inactive).

With `CCOC(=O)CN1C(=O)S/C(=C/c2ccc(O)c([N+](=O)[O-])c2)C1=O` as the molecule, how does the inhibition read?
Its inhibition is -11.2% (inactive).

Which inhibition does the source give for `Cn1c(=O)oc2cc(S(=O)(=O)N3CCC(C(=O)N4CC=C(c5ccccc5)CC4)CC3)ccc21` here?
Its inhibition is 7.5% (inactive).

For `Nc1cc(=O)[nH]c(SCc2ccccc2Cl)n1`, which inhibition is on record?
The inhibition was 23.4% (inactive).

With `CC(=O)Nc1cc2nn(-c3ccccc3)nc2cc1Cl` as the molecule, how does the inhibition read?
The inhibition was -133% (inactive).

Which inhibition does the source give for `O=C(CNc1ccc2ccccc2c1)N/N=C/c1ccc([N+](=O)[O-])o1` here?
Its inhibition is -4.1% (inactive).

For `CCSc1nsc(NC(=O)Nc2ccccc2F)n1`, which inhibition is on record?
The inhibition was -32.2% (inactive).

With `CCCCCn1ccc(=N)cc1` as the molecule, how does the inhibition read?
The inhibition was 31.1% (inactive).

With `Cc1cc(NC(=O)CSc2ccc3nnc(-c4ccc(Cl)cc4)n3n2)no1` as the molecule, how does the inhibition read?
The inhibition was 5.8% (inactive).

For `CNC(=S)N1CCN(c2nc(-c3ccc(Cl)cc3)cs2)CC1`, which inhibition is on record?
The inhibition was 11.2% (inactive).

With `O=C(O)CNC(=S)N(Cc1ccccc1)Cc1ccccc1F` as the molecule, how does the inhibition read?
Its inhibition is 16.1% (inactive).

Which inhibition does the source give for `CCOC(=O)c1c(-c2ccccc2)csc1NC(=O)CSc1nnnn1C` here?
The inhibition was 12.2% (inactive).

With `Nn1cnnc1SCC(=O)Nc1ccc(C2CCCCC2)cc1` as the molecule, how does the inhibition read?
The inhibition was -14.6% (inactive).

With `COc1ccc(/C=N/N2C(=O)CSC2=S)cc1` as the molecule, how does the inhibition read?
The inhibition was -23.8% (inactive).

With `COc1ccc(-c2nnc3sc(C4CCCCC4)nn23)cc1OC` as the molecule, how does the inhibition read?
The inhibition was 13.6% (inactive).

For `O=C(Nc1ccccc1)Nc1cccc(C(F)(F)F)c1`, which inhibition is on record?
The inhibition was -38.6% (inactive).

For `COc1ccc(-n2c(Cc3cccn3C)nnc2SCC(=O)Nc2ccc3c(c2)OCCO3)cc1`, which inhibition is on record?
Its inhibition is 6.8% (inactive).

For `CCCCn1c(SCC(=O)N2CCC(C)CC2)nc2ccsc2c1=O`, which inhibition is on record?
The inhibition was -2.9% (inactive).

Which inhibition does the source give for `COc1ccc(-c2cc(=O)oc3cc(OCC(=O)N4C[C@H]5C[C@@H](C4)c4cccc(=O)n4C5)ccc23)cc1` here?
The inhibition was 3.1% (inactive).

Which inhibition does the source give for `Cc1ncc(CO)c(/C=N/Nc2ccc(C(F)(F)F)cn2)c1O` here?
Its inhibition is 59.1% (active).

With `Cc1nn(-c2ccccc2Cl)c(Cl)c1/C=N/Nc1cccc(C(=O)O)c1` as the molecule, how does the inhibition read?
Its inhibition is -183% (inactive).

With `O=C(NC1=C(Nc2ccc(F)cc2)C(=O)c2ccccc2C1=O)c1ccc(Cl)cc1` as the molecule, how does the inhibition read?
Its inhibition is -10.9% (inactive).

For `O=C(CN1CCCCCCC1)N/N=C/c1ccc([N+](=O)[O-])o1`, which inhibition is on record?
The inhibition was 67.4% (active).

Which inhibition does the source give for `COc1ccc(C(O)(C(C)C)C(CN2CCOCC2)c2ccccc2)cc1` (stereo unspecified) here?
Its inhibition is 8.6% (inactive).

With `CC1(C)CC1C(=O)Nc1ccc([N+](=O)[O-])cc1Br` (stereo unspecified) as the molecule, how does the inhibition read?
Its inhibition is 9.5% (inactive).

With `CC(C)(C)OC(=O)N1CCC(c2cc(=O)n3[nH]c(-c4ccc(Cl)cc4)cc3n2)CC1` as the molecule, how does the inhibition read?
The inhibition was 8% (inactive).

For `COc1ccccc1OCCCOc1ccc(/C=C2\SC(=O)NC2=O)cc1OC`, which inhibition is on record?
The inhibition was 32% (inactive).

With `Cc1cccc(Oc2ccc(N)cc2)c1` as the molecule, how does the inhibition read?
The inhibition was -4% (inactive).

Which inhibition does the source give for `COc1ccc2[nH]c3c(N4CCN(Cc5ccc6c(c5)OCO6)CC4)ncnc3c2c1` here?
The inhibition was 3.4% (inactive).

Which inhibition does the source give for `C=CCn1c(SCc2ccc(Cl)cc2)nc2cc(C(=O)N3CCC(C(N)=O)CC3)ccc2c1=O` here?
The inhibition was 1.8% (inactive).

For `Cc1ccc(S(=O)(=O)N/N=C\c2ccc([N+](=O)[O-])o2)cc1C`, which inhibition is on record?
Its inhibition is 33.4% (inactive).

Which inhibition does the source give for `CC(C)=CCOc1ccc2c(C)c(CC(=O)N3C[C@H]4C[C@@H](C3)c3cccc(=O)n3C4)c(=O)oc2c1C` here?
The inhibition was 15.8% (inactive).

For `CC(=O)Nc1ccccc1OCC(=O)N(Cc1ccccc1)C(C)C`, which inhibition is on record?
Its inhibition is 19.2% (inactive).

For `Clc1ccc(C2[C@H]3CN(Cc4ccc(-c5ccccc5)cc4)[C@H](c4ccccc4)C34CC2(c2ccccc2)C4)cn1` (stereo partly specified), which inhibition is on record?
Its inhibition is 6.2% (inactive).

With `CC(NCCS(=O)(=O)c1ccc(Cl)cc1)c1cccc(Cl)c1` (stereo unspecified) as the molecule, how does the inhibition read?
The inhibition was 54.1% (active).

For `CCOc1ccc(NC(=O)Nc2ccon2)cc1`, which inhibition is on record?
The inhibition was -25.3% (inactive).

With `COc1cc(C(O)P(=O)(OC2CCCCC2)c2ccc(N(C)C)cc2)cc(OC)c1OC` (stereo unspecified) as the molecule, how does the inhibition read?
Its inhibition is 0.5% (inactive).

For `COc1ccccc1NS(=O)(=O)c1cccc(C(=O)NN=C2CCCC2)c1`, which inhibition is on record?
The inhibition was 4.3% (inactive).

With `Cc1ccc(S(=O)(=O)Nc2nnc(C(C)(C)C)s2)cc1` as the molecule, how does the inhibition read?
Its inhibition is 20.9% (inactive).

Which inhibition does the source give for `O=C(/C=C\Nc1ccccn1)c1ccccc1` here?
Its inhibition is -121% (inactive).

For `CC(=O)c1cn(CC(=O)Nc2ccccc2F)c2ccccc12`, which inhibition is on record?
Its inhibition is 30.8% (inactive).

For `COC(=O)c1ccccc1NC(=O)CSc1nnc(-c2cccnc2)o1`, which inhibition is on record?
The inhibition was -6.6% (inactive).

Which inhibition does the source give for `COc1ccc(-c2nc3ccccc3s2)cc1` here?
The inhibition was -217% (inactive).

Which inhibition does the source give for `CCOC(=O)c1ccc(CC(=O)c2ccc(O)c(O)c2O)o1` here?
Its inhibition is 8.3% (inactive).

With `CCCN1C(=O)/C(=C/c2c(N3CCNC(=O)C3CC(=O)OCC)nc3c(C)cccn3c2=O)SC1=S` (stereo unspecified) as the molecule, how does the inhibition read?
Its inhibition is 44.3% (inactive).

For `Cc1ncc(CO)c(/C=N/NC(=O)c2ccc(Br)cc2)c1O`, which inhibition is on record?
Its inhibition is 51.6% (active).

Which inhibition does the source give for `CCCCCCCC(=O)NC(Nc1ccc(S(N)(=O)=O)cc1)C(Cl)(Cl)Cl` (stereo unspecified) here?
The inhibition was 22.9% (inactive).

With `CC(=O)O/N=C/c1c(Cl)n(C)c2ccccc12` as the molecule, how does the inhibition read?
The inhibition was -6.2% (inactive).

Which inhibition does the source give for `COc1ccccc1CN1CCNC(=O)C1CC(=O)NCCCN1CCCC1=O` (stereo unspecified) here?
The inhibition was -4.3% (inactive).

For `CCOC(=O)CSc1nc(C)c2ccccc2n1`, which inhibition is on record?
The inhibition was 3.1% (inactive).

With `COc1ccc(-c2cc(=O)oc3c(C)c(OCC(=O)NCC4CCC(C(=O)O)CC4)ccc23)cc1` (stereo unspecified) as the molecule, how does the inhibition read?
The inhibition was 23.3% (inactive).

Which inhibition does the source give for `Cn1c(=O)c2c(nc(CN3CCN(c4ccccc4F)CC3)n2CCN2CCOCC2)n(C)c1=O` here?
The inhibition was 9% (inactive).

For `CC(C)(C)OC(=O)C(C)(C)O/N=C(\C(=O)O)c1csc(N)n1`, which inhibition is on record?
Its inhibition is 12.5% (inactive).

Which inhibition does the source give for `CCN(CC)S(=O)(=O)c1cccc(C(=O)N[C@@H](C)c2nc3ccccc3[nH]2)c1` here?
Its inhibition is 11.7% (inactive).

With `O=C(CNc1ccccc1)N/N=C/c1ccc([N+](=O)[O-])o1` as the molecule, how does the inhibition read?
The inhibition was 46.1% (inactive).

Which inhibition does the source give for `O=C(Nc1ccc(N2CCCCC2)cc1)c1ccccn1` here?
Its inhibition is 69.8% (active).

For `OCCN1CCN(Cc2cc(Cl)c3cccnc3c2O)CC1`, which inhibition is on record?
The inhibition was -47.1% (inactive).

For `O=C(CNc1ccc(F)cc1)N/N=C/c1c(O)ccc2ccccc12`, which inhibition is on record?
The inhibition was 53.5% (active).
